Bioassay records (PubChem BioAssay)
Sampled rows, rich in hits. Any-hit rate of the full collection: about 6%.
D1 antag = antagonists of human D1 dopamine receptor | HEK293 TREx D1 cells, calcium flux, dopamine EC80; hits give low values | activity change, negative = inhibition, % at 10 µM | actives 3.2% (n = 360,000); in the data active means activity change below about -30%; further: on the % scale 0 is the no-effect control and ±100 the full control effect
Target sequence (P21728 whole entry, looked up): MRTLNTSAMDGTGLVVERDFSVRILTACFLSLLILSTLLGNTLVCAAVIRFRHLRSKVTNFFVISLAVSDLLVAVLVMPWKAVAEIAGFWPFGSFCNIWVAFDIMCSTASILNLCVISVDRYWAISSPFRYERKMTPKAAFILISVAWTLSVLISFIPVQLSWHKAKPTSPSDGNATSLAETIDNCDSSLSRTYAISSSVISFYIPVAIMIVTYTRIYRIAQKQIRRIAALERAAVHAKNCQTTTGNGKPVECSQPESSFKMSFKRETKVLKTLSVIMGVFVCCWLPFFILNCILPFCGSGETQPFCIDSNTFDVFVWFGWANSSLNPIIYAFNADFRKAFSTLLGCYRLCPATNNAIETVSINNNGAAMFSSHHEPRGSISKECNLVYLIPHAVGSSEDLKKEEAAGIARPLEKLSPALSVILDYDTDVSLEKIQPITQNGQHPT
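After overnight tetracycline induction at 30 C, force-coupled D1 HEK293 cells took up a no-wash calcium dye at room temperature. Compounds were added and monitored 180 s, and the response to EC80 dopamine was then recorded.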
D1 PAM = enhances dopamine response at the human D1 receptor; P21728; HEK293 TREx D1 cells, calcium flux, dopamine EC20 potentiation; potentiation, % at 10 µM; actives 0.036% (n = 360,000); in the data active means potentiation above about 30%; further: 0% is about no effect
D1 agonist = agonists of human D1 dopamine receptor; P21728; HEK293 T-REx D1 cells, calcium flux, agonist mode; activation, % at 2 µM; actives 1% (n = 360,000); AID 504660; in the data active means activation above about 30%; further: 0% is about no effect
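Tetracycline-induced HEK293 TREx D1 cells, force-coupled to calcium signalling, were dye-loaded with a no-wash calcium kit. Compound was pin-added after a 10 s baseline. Fluorescence was read kinetically at 1 cycle/s for 180 s, with calcium rises flagged as agonism.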
DRD3 agonist = activates the human D3 dopamine receptor; AID 652048; max activation, %; D3R DiscoveRx beta-arrestin cells, luminescence, 90 min; actives 0.58% (n = 410,000); in the data active means max activation above about 30%; further: 0% is about no effect
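Agonist mode: compounds and dopamine controls were applied to plated cells for 90 min at 37 degrees C after an overnight attachment at 1500 cells/well. Luminescent read-out followed 30 - 60 minutes at room temperature with DiscoveRx detection reagent.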
D3 antag = blocks the human D3 dopamine receptor. AID 652054. max response, negative = inhibition, %. D3R cells, DiscoveRx beta-arrestin luminescence, antagonist mode; hits give low values. actives 2.5% (n = 360,000); in the data active means max response below about -50%; inconclusive means no clear call, values can overlap the other calls; further: on the % scale 0 is the no-effect control and ±100 the full control effect
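Cells expressing the human receptor were seeded at 1500 cells/well, incubated overnight at 37 degrees C in 5% CO2, then exposed to library compounds with dopamine controls for 90 minutes at 37 degrees C before luminescent detection.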
Starred values were filed as active, the others as inactive; ? = inconclusive; · = no result given; ! = a repeat was not active.

SMILES	D1 antag	D1 PAM	D1 agonist	DRD3 agonist	D3 antag
COc1c(O)cc2oc(-c3ccc(O)cc3)cc(=O)c2c1O	-21	-7	2	-17	0
O=C(Nc1ccccc1)c1cc2c(-c3ccccc3)nn(-c3ccccc3)c2s1	-9	-1	6	4	·
COc1ccc(N2CCN(C(=O)Cn3cnc4nc5c(cc4c3=O)CCCC5)CC2)cc1	-31*	-4	4	2	·
CC(C)NCCCCOc1ccc(Br)cc1Cl	-25	-5	50*	-2	-71*
N#Cc1c(NC(=O)c2cnccn2)sc2c1CCCC2	6	0	1	-4	4
Cc1sc2c(c1C)c(=O)n(-c1ccc(Cl)cc1)c(=O)n2Cc1cc(=O)n2ccccc2n1	12	1	-1	3	-55*
CC(C)N(C)c1ncnc2c1ncn2[C@H]1CN(Cc2ccc(F)cc2)C[C@@H](CO)O1	·	·	·	8	26
Cc1cc(S(=O)(=O)NCc2ccc(N3CCN(C)CC3)cc2)c(C)s1	-3	-4	10	-11	-63*
C=CS(=O)(=O)c1c2cc(OC)ccc2nc2ccc(OC)cc12	·	·	·	-23	-83*
COc1cc(NC(=O)Cc2c(C(=O)O)n(C)c3ccccc23)cc(OC)c1OC	-106*	-10	1	2	5
O=C(C/C=N\OCc1ccc([N+](=O)[O-])cc1)Nc1ccccc1	-17	-9	7	-14	-1
CCOc1ccc(NS(=O)(=O)c2ccc(C(=O)NCc3ccccn3)cc2)cc1	8	-19	33*	6	5
CCCC(=O)Nc1cc(-c2nc3cccnc3s2)ccc1C	24	-3	49*	-22	·
COc1ccc(C(=O)Nc2ccc(NC(=O)c3cccs3)cn2)cc1	-35*	-8	17	-3	-18
Cc1ccc(CNC(=O)c2ccc3c(c2)CCN3S(=O)(=O)c2ccc(Br)cc2)cc1	-6	0	3	2	·
c1ccc(CCCNc2ncnc3nc[nH]c23)cc1	-57*	2	193*	-8	7
CC1CC(C)CN(CCCNC(=O)C2CCC(=O)N2C2CCCC2)C1 (stereo unspecified)	9	-1	1	0	?
COc1ccc(CNC(=O)C2CCN(S(=O)(=O)c3ccc4c(c3)CCCN4C(C)=O)CC2)cc1	7	-1	0	6	·
NCCCC[C@@H]1NC(=O)c2cc([N+](=O)[O-])cc(I)c2SC[C@@H](C(N)=O)NC(=O)[C@H](Cc2ccc(O)cc2)NC1=O	-4	-4	-3	17	5
O=C(Nc1ccc(F)cc1)c1cc(S(=O)(=O)N2CCOCC2)cs1	-61*	0	2	-3	3
C=CCNCCOc1cccc(Br)c1	-30	-3	13	-22	-76*
COc1ccccc1NC(=O)CN1CCCCCC1	2	-7	0	6	-5
CCOC(=O)C1=C(C)Nc2ccccc2N=C1NC(=O)c1cc(C)on1	-22	-5	0	4	54
Cc1ccc(S(=O)(=O)Nc2ccc(NC(=O)Nc3cccc(C(F)(F)F)c3)cc2)cc1	-1	-8	3	-1	4
COc1ccc(N[C@@H]2CCN3C(=O)c4ccccc4[C@@H]3C[C@H]2O)cc1	·	·	·	9	29
SMILES	D1 antag	D1 PAM	D1 agonist	DRD3 agonist	D3 antag
CC(C)Cc1nc(S(=O)(=O)c2ccc(Cl)cc2)c(N2CCOCC2)o1	21	2	3	3	-54*
Cc1ccc(N2CC(NC(=O)c3ccco3)CC2=O)cc1 (stereo unspecified)	·	-2	-2	2	·
CCCCNC(=O)CSC1=Nc2ccccc2C2=NC(CCC(=O)NCc3ccccc3OC)C(=O)N12 (stereo unspecified)	2	-2	0	-7	·
C[C@@H](C(=O)Nc1ccc2ccccc2c1)[C@H]1C[C@]1(C)[C@H](NC(=O)c1cnccn1)c1ccccc1	22	-3	2	4	4
O=C(CSc1nnc(-c2ccccc2F)o1)N1CCc2ccccc21	2	4	3	6	·
CCc1ccc(CNC(=O)C2CCCN(S(=O)(=O)c3ccc4c(ccn4C)c3)C2)cc1 (stereo unspecified)	-9	-3	3	0	·
COc1ccc(C(CNC(=O)CNC(=O)c2cccc(Cl)c2)N2CCCC2)cc1 (stereo unspecified)	-37*	·	5	-10	-26
Cc1ccc(SCC(=O)NC(=O)Nc2ccc3c(c2)OCCO3)cc1C	8	0	-1	1	-12
CC(C)CN(C(=O)COc1ccc(-c2nnco2)cc1)C1CCS(=O)(=O)C1 (stereo unspecified)	-47*	3	1	7	22
Nc1ccc(C(=O)Nc2ccc(OC(F)(F)C(F)F)c(NC(=O)c3ccc(N)cc3)c2)cc1	-32*	1	3	2	15
Cc1ccc(S(=O)(=O)Nc2c(C)n(C)n(-c3ccccc3)c2=O)cc1C(=O)NCc1ccccn1	-34*	-5	0	3	6
Cc1c(C(=O)NCc2cccc(Br)c2)oc2ccc3c(c12)C(=O)CC(C)(C)O3	5	7	7	10	·
CCCNC(=O)C1(C)CCN(CCOc2ccc(Cl)cc2)C1 (stereo unspecified)	·	·	·	-1	-72*
CC(C)c1ccccc1OCCCCCNCCO	-8	-8	93*	-21	-52*
O=C(NCC(c1ccc2c(c1)OCO2)N1CCOCC1)C(=O)Nc1ccc(Cl)cc1 (stereo unspecified)	-19	-2	3	2	·
NCCS	2	5	1	65*!	-85*
O=C(CSc1nnnn1-c1ccccc1)Nc1ncc(Cc2ccccc2Cl)s1	-13	-5	6	4	5
COc1cc(NC(=O)c2ccc3c(c2)OCCO3)ccc1NC(=O)c1ccccc1Cl	7	3	0	5	7
COc1cccc(CNC(=O)c2ccc3c(c2)nc2n3CCC(C)C2)c1 (stereo unspecified)	4	0	-1	-18	·
Cc1ccc(O)c(C(=O)c2cc(C#N)c(=O)n(-c3nccs3)c2)c1	-1	4	331*	5	3
Cc1ccc(-c2nn(CC(=O)O)c(=O)c3ccccc23)cc1	-6	-4	-2	14	?
CCOC(=O)c1ccc(-n2c(=S)sc3c(=O)[nH]c(C)nc32)cc1	-8	-3	1	51*	42
c1cc(-c2cc3c(o2)CCCC3OCCN2CCOCC2)cs1 (stereo unspecified)	·	·	·	-11	?
Cc1ccc(C)c2nc3sc(C(=O)N4CCCc5ccccc54)c(N)c3cc12	·	·	·	-19	-54*
COc1cc(C(CCN2CCCC(C)C2)c2c(OC)cc(OC)c3c2OC(=O)CC3c2ccc(N(C)C)cc2)cc(OC)c1OC (stereo unspecified)	-7	-8	5	-22	-59*
